# According to PubChem BioAssay AID720697 (Broad Institute, 2013):
# Results with a measured potency or affinity are listed apart. Results filed as inconclusive are left out. Activity calls are given as the source filed them.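 Rule for the calls: active = signal loss with fitted half-maximal concentration at or below twice the top valid tested dose in every test run; inconclusive = runs disagree, flat 30 to 70% signal loss, or poor fit; inactive = all runs flat, opposite direction, or potency beyond limit.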
# Test: HEK293T cytotoxicity, dose response, cytotoxicity control for miR-122 modulator project, cell-based, inhibitor set, cherry-pick, set 2 (AID 720697)
# Details: HEK293T viability, CellTiter-Glo luminescence, 48 h; series mostly up to 26 µM
row,SMILES,outcome
1,COc1ccccc1C#Cc1ccc2c(c1)O[C@H](CN(C)Cc1cccnc1)[C@H](C)CN([C@@H](C)CO)S2(=O)=O,inactive
2,Cc1cc(C(=O)Nc2ccc3c(c2)C(=O)N(C)[C@H]2CC[C@H](CC(=O)N[C@H](C)c4ccccc4)O[C@H]2CO3)no1,inactive
3,O=C(Nc1ccc(CN2CCOCC2)cc1)c1ccc(-c2ccc(Cl)cc2Cl)o1,inactive
4,CN1C(=O)c2cc(NC(=O)c3cccs3)ccc2OC[C@@H]2O[C@@H](CC(=O)O)CC[C@@H]21,inactive
5,O=C(NC[C@H]1N[C@H](CO)[C@@H]1c1ccc(-c2ccccc2F)cc1)c1ccccc1,inactive
6,COc1cccc(-c2ccc3c(c2)O[C@H](CN(C)C(=O)C2CCOCC2)[C@H](C)CN([C@@H](C)CO)S3(=O)=O)c1,inactive
7,CC(=O)N=c1scc(-c2ccccc2)n1-c1cccc(O)c1,inactive
8,COc1ccc(-c2cc(-c3nc4ccccn4c3NCc3ccccc3)ccc2OC)cc1,inactive
9,Cc1cc(CN(C)C(=O)c2cc(COc3ccc4ncccc4c3)on2)on1,inactive
10,CCNC(=O)C[C@H]1CC[C@@H]2[C@@H](COc3ccc(NC(=O)Nc4cccc(Cl)c4)cc3C(=O)N2C)O1,inactive
11,CCN(C[C@@H]1N[C@@H](CO)[C@H]1c1ccc(-c2cccc(F)c2)cc1)C(=O)CN(C)C,inactive
12,COc1cc(NC(=O)c2c(F)c(F)c(F)c(F)c2F)c(OC)cc1Cl,inactive
13,COc1ccc(NC(=O)Cn2nnc(C(=O)NCc3ccccc3OC)c2N)cc1Cl,inactive
14,Cc1cccc(NC(=O)c2sc3nc(-c4ccc(F)cc4)cn3c2C)n1,inactive
